# Measured values from the supplement of paper PMC9694430.
# Several values for one entry are separate records, joined by “and”; a condition that tells them apart may be missing. Identical values can stand only once.
# Assays:
# Assay in all cases: thermal shift delta Tm vs DMSO control; higher = stronger stabilization (binding)
# Settings in all cases: 12.5 µM; protein concentration 2 µM
# LOC_OS01G57100-cb003 = tested on: LOC_OS01G57100-cb003
# How it was run: (§1)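 Rice kinase domain constructs, made in E. coli and purified, were placed in 96-well plates at 2 μM in 19.5 μl of 100 mM potassium phosphate pH 7.5, 150 mM NaCl, 10% glycerol and 5 × SYPRO Orange, with compound in DMSO. A temperature ramp from 25°C to 95°C at 0.05°C/s was used for differential scanning fluorimetry. The melting temperature shift is a triplicate mean compared with DMSO-only protein, derived from Boltzmann fits.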
# LOC_OS01G60330-cb001 = tested on: LOC_OS01G60330-cb001
# How it was run: as §1
# LOC_OS01G60700-cb002 = tested on: LOC_OS01G60700-cb002
# How it was run: as §1
# LOC_OS01G63280-cb003 = tested on: LOC_OS01G63280-cb003
# How it was run: as §1
# LOC_OS01G67340-cb003 = tested on: LOC_OS01G67340-cb003
# How it was run: as §1
# LOC_OS01G70970-cb002 = tested on: LOC_OS01G70970-cb002
# How it was run: as §1
# LOC_OS02G07810-cb001 = tested on: LOC_OS02G07810-cb001
# How it was run: as §1
# LOC_OS02G08530-cb003 = tested on: LOC_OS02G08530-cb003
# How it was run: as §1
# LOC_OS02G14120-cb001 = tested on: LOC_OS02G14120-cb001
# How it was run: as §1
# LOC_OS02G17970-cb001 = tested on: LOC_OS02G17970-cb001
# How it was run: as §1
# LOC_OS02G45750-cb003 = tested on: LOC_OS02G45750-cb003
# How it was run: as §1
# LOC_OS02G54510-cb004 = tested on: LOC_OS02G54510-cb004
# How it was run: as §1
# LOC_OS03G04050-cb001 = tested on: LOC_OS03G04050-cb001
# How it was run: as §1
# LOC_OS03G12390-cb001 = tested on: LOC_OS03G12390-cb001
# How it was run: as §1
# LOC_OS03G27990-cb004 = tested on: LOC_OS03G27990-cb004
# How it was run: as §1
# LOC_OS03G50450-cb001 = tested on: LOC_OS03G50450-cb001
# How it was run: as §1
# LOC_OS03G50810-cb003 = tested on: LOC_OS03G50810-cb003
# How it was run: as §1
# LOC_OS04G35114-cb001 = tested on: LOC_OS04G35114-cb001
# How it was run: as §1
# LOC_OS04G38480-cb003 = tested on: T1, LOC_OS04G38480-cb003
# T1 sequence (whole entry): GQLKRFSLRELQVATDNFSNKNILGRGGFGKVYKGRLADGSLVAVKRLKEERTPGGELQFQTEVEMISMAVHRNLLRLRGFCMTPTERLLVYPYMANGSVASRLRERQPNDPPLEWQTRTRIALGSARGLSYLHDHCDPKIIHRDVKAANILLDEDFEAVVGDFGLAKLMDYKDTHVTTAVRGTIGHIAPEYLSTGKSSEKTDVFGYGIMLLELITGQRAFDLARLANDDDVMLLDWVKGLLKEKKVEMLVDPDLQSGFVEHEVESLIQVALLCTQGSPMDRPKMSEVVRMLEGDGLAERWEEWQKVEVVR
# How it was run: as §1
# LOC_OS04G41100-cb001 = tested on: T2, LOC_OS04G41100-cb001
# T2 sequence (whole entry): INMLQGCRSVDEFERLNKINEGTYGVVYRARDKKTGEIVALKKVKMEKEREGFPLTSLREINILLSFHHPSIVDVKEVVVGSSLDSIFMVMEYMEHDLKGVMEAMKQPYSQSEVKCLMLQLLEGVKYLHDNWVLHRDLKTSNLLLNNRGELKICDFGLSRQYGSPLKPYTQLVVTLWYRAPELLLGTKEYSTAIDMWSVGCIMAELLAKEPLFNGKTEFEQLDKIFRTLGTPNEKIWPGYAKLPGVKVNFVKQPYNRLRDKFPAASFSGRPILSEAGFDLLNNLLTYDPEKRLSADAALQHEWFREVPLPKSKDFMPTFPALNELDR
# How it was run: as §1
# 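Note: purified Escherichia coli-expressed rice kinase domain construct.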
Compound,thermal shift delta Tm (LOC_OS01G57100-cb003),thermal shift delta Tm (LOC_OS01G60330-cb001),thermal shift delta Tm (LOC_OS01G60700-cb002),thermal shift delta Tm (LOC_OS01G63280-cb003),thermal shift delta Tm (LOC_OS01G67340-cb003),thermal shift delta Tm (LOC_OS01G70970-cb002),thermal shift delta Tm (LOC_OS02G07810-cb001),thermal shift delta Tm (LOC_OS02G08530-cb003),thermal shift delta Tm (LOC_OS02G14120-cb001),thermal shift delta Tm (LOC_OS02G17970-cb001),thermal shift delta Tm (LOC_OS02G45750-cb003),thermal shift delta Tm (LOC_OS02G54510-cb004),thermal shift delta Tm (LOC_OS03G04050-cb001),thermal shift delta Tm (LOC_OS03G12390-cb001),thermal shift delta Tm (LOC_OS03G27990-cb004),thermal shift delta Tm (LOC_OS03G50450-cb001),thermal shift delta Tm (LOC_OS03G50810-cb003),thermal shift delta Tm (LOC_OS04G35114-cb001),thermal shift delta Tm (LOC_OS04G38480-cb003),thermal shift delta Tm (LOC_OS04G41100-cb001)
CONC(=O)c1ccccc1Nc1cc(Nc2cc(C)nn2C(C)C)ncc1Cl,0.63 °C,0.07 °C,0.19 °C,0.5 °C,0.98 °C,1.15 °C,-0.17 °C,1.79 °C,3.22 °C,0.4 °C,1.44 °C,0.08 °C,0.47 °C,1.86 °C,0.55 °C,0.47 °C,1.12 °C,0.79 °C,2.41 °C,0.42 °C
NCC(=O)Nc1ccc(-n2nc(C(F)(F)F)cc2-c2ccc3c(ccc4ccccc43)c2)cc1,0.88 °C,4.36 °C,0.02 °C,3.67 °C,-0.53 °C,0.2 °C,0.25 °C,0.42 °C,1.29 °C,-0.34 °C,-0.16 °C,-0.91 °C,0.64 °C,0.8 °C,-0.15 °C,0.36 °C,0.37 °C,-0.57 °C,1.25 °C,0.65 °C
CCn1cc(-c2ccnc3[nH]c(-c4cccc(CN(C)C)c4)cc23)c(-c2ccc(NC(=O)N(C)C)cc2)n1,1.51 °C,0.61 °C,1.18 °C,2.91 °C,0.66 °C,0.18 °C,0.49 °C,1.02 °C,6.39 °C,1.01 °C,2.5 °C,0.45 °C,0.74 °C,0.47 °C,0.5 °C,0.98 °C,1.14 °C,1.02 °C,1.93 °C,1.22 °C
O=C1NC(=O)/C(=C/c2ccc3nccc(-c4ccncc4)c3c2)S1,0.39 °C,0.51 °C,0.74 °C,-0.17 °C,0.62 °C,0.07 °C,0.58 °C,0.62 °C,3.14 °C,0.7 °C,1.29 °C,0.51 °C,0.38 °C,2.47 °C,0.28 °C,0.79 °C,0.4 °C,7.2 °C,1.96 °C,0.48 °C
CCNC(=O)C#Cc1ccc2c(C(=Nc3ccc(CN(C)C)cc3)c3ccccc3)c(O)[nH]c2c1,-0.26 °C,0.78 °C,0.32 °C,0.72 °C,1.01 °C,13.4 °C,0.15 °C,2.16 °C,0.91 °C,0.63 °C,7.14 °C,2.44 °C,-0.2 °C,1.25 °C,0.99 °C,0.07 °C,4.57 °C,9.15 °C,1.25 °C,4.14 °C
Oc1c(F)cc(-c2cnccc2-c2ccc(N3CCOCC3)cc2)cc1F,1.14 °C,1.01 °C,0.34 °C,0.58 °C,0.1 °C,0.21 °C,0.35 °C,0.7 °C,0.35 °C,0.29 °C,0.77 °C,0.07 °C,0.28 °C,-0.05 °C,0.11 °C,0.25 °C,0.2 °C,1.09 °C,0.6 °C,0.44 °C
COc1ccc(CC(=O)Nc2nc3c(s2)CCc2ccccc2-3)cc1OC,2.6 °C,0.9 °C,0.11 °C,0.2 °C,1.18 °C,0.74 °C,-0.24 °C,0.98 °C,2.82 °C,0.81 °C,1.49 °C,-0.24 °C,0.51 °C,0.4 °C,0.36 °C,0.29 °C,0.43 °C,0.71 °C,1.33 °C,0.15 °C
CN(c1ncccc1CNc1nc(Nc2ccc3c(c2)CC(=O)N3)ncc1C(F)(F)F)S(C)(=O)=O,1.74 °C and 1.7 °C,2.27 °C and 2.55 °C,0.88 °C and 1.26 °C,2.29 °C and 3.24 °C,1.9 °C and 2.14 °C,6.41 °C and 7.59 °C,0.34 °C and 0.67 °C,1.99 °C and 2.23 °C,4.47 °C and 5.67 °C,0.58 °C and 1.27 °C,6.83 °C and 7.06 °C,1.05 °C and 1.09 °C,0.54 °C and 0.38 °C,3.95 °C and 4.88 °C,2.23 °C and 2.44 °C,2.36 °C and 2.48 °C,3.64 °C and 4.1 °C,4.17 °C and 4.61 °C,1.77 °C and 2.12 °C,1.82 °C and 1.92 °C
Cc1c(Cn2c(C)nc3c(C(=O)O)cc(N4CCOCC4)cc32)cccc1C(F)(F)F,1.01 °C,0.83 °C,0.4 °C,-0.3 °C,0.23 °C,0.27 °C,0.73 °C,0.55 °C,-0.38 °C,0.26 °C,0.34 °C,0.11 °C,0.14 °C,-0.17 °C,0.07 °C,0.48 °C,0.29 °C,0.99 °C,0.75 °C,0.4 °C
CN(C)C/C=C/C(=O)Nc1cc2c(Nc3ccc(F)c(Cl)c3)ncnc2cc1O[C@H]1CCOC1 [Afatinib (BIBW2992)],0.75 °C,0.2 °C,1 °C,-0.22 °C,-0.42 °C,0.44 °C,0.56 °C,0.76 °C,2.04 °C,-0.15 °C,0.69 °C,-0.42 °C,0.26 °C,1.35 °C,0.99 °C,0.05 °C,0.86 °C,4.16 °C,0.66 °C,0.51 °C
CC1Oc2cc(cnc2N)-c2c(nn(C)c2C#N)CN(C)C(=O)c2ccc(F)cc21 (stereo not given),3.37 °C,0.4 °C,0.4 °C,0.16 °C,0.4 °C,0.35 °C,-0.27 °C,2.75 °C,6.77 °C,0.31 °C,1.05 °C,0.8 °C,0.3 °C,6.42 °C,0.12 °C,-0.13 °C,0.66 °C,0.69 °C,2.3 °C,0.38 °C
COc1ccc(F)c(F)c1C(=O)c1cnc(NC2CCN(S(C)(=O)=O)CC2)nc1N,0.71 °C,0.06 °C,0.31 °C,-0.18 °C,1.43 °C,0.03 °C,0.5 °C,0.57 °C,-0.08 °C,-0.09 °C,1.63 °C,-0.08 °C,0.26 °C,-0.05 °C,0.19 °C,0.18 °C,0.05 °C,0.62 °C,1.07 °C,0.79 °C
Cc1ncc(CCCN(C)C)cc1Nc1ncc2c(n1)-c1ccc(C(F)(F)F)cc1NC(=S)C2,1.69 °C,0.92 °C,1.39 °C,0.8 °C,0.49 °C,0.65 °C,0.56 °C,1.89 °C,0.46 °C,1.61 °C,1.25 °C,0.09 °C,0.4 °C,3.03 °C,0.91 °C,0.13 °C,0.62 °C,0.02 °C,0.51 °C,0.47 °C
